Consider 10 compounds from PubChem BioAssay (EPA / NIEHS).

For test [1], the system named is 5-hydroxytryptamine receptor 2C (pig). Nature of the test: NVS_GPCR_p5HT2C: NovaScreen (NVS) G Protein-Coupled Receptor Assay for pig Serotonin, 5-Hydroxytryptamine Receptor 2C (5HT2C) (AID 2283288). In outline:
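Radioligand displacement on membranes from pig choroid plexus, detected by filter scintillation counting after 1 h. Tested first at a single 25 uM in duplicate, then in concentration-response for actives; DMSO served as baseline.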

Test [2] deals with mouse Cholecystokinin, CCK2 Receptor (CCKB), Cckbr (gene 12426) (UniProt P56481). The test can be described thus: NVS_GPCR_mCKKBCentral: NovaScreen (NVS) G Protein-Coupled Receptor Assay for mouse Cholecystokinin, CCK2 Receptor (CCKB) (AID 2283293). In outline: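 Mouse forebrain membrane preparation incubated 2 h with chemical and radioligand; bound radioactivity counted after filtration. Single-concentration duplicate screen at 25 uM, then concentration series to 50 uM max for hits, DMSO as baseline.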

Test [3] concerns the target guinea pig Bradykinin Receptor B2 (BK2), BDKRB2 (gene 100135486) (UniProt O70526). Nature of the test: NVS_GPCR_gBK2: NovaScreen (NVS) G Protein-Coupled Receptor Assay for guinea pig Bradykinin Receptor B2 (BK2) (AID 2283292). In outline:
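Guinea pig ileum membrane preparation incubated 1 h with radioligand and test chemical; bound counts measured after filtration. Primary duplicate screening at 25 uM, then singleton concentration series with a 50 uM top dose; DMSO as baseline.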

In test [4] the target is rat Serotonin, 5-Hydroxytryptamine Receptor 1 (5HT1), Non-Selective Binding, Htr1a (gene 24473) (UniProt P19327). The test can be described thus: NVS_GPCR_r5HT1_NonSelective: NovaScreen (NVS) G Protein-Coupled Receptor Assay for rat Serotonin, 5-Hydroxytryptamine Receptor 1 (5HT1), Non-Selective Binding (AID 2283286). The method, boiled down: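 Binding of a radioligand to rat cortex membranes is read by filtration and scintillation counting after 1 h. Compounds were screened at 25 uM in duplicate. Actives were then titrated to a top of 50 uM. DMSO is the baseline.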

Test [5] addresses rat Adrenergic, Alpha 1, Non-selective Receptor (Adra1), Adra1a (gene 29412) (UniProt P43140). The test can be described thus: NVS_GPCR_rAdra1_NonSelective: NovaScreen (NVS) G Protein-Coupled Receptor Assay for rat Adrenergic, Alpha 1, Non-selective Receptor (Adra1) (AID 2283289). The method, boiled down: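 Chemicals first screened in duplicate at 25 uM, then actives tested in concentration series up to 50 uM. Binding measured as displacement of radioligand from rat forebrain membrane receptors, 1 h, filtration with scintillation readout; DMSO baseline.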

Test [6] addresses rat Serotonin, 5-Hydroxytryptamine Receptor (5HT), Non-Selective Binding, Htr1a (gene 24473) (UniProt P19327). Nature of the test: NVS_GPCR_r5HT_NonSelective: NovaScreen (NVS) G Protein-Coupled Receptor Assay for rat Serotonin, 5-Hydroxytryptamine Receptor (5HT), Non-Selective Binding (AID 2283295). The method, boiled down: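 Rat cortex membrane preparation incubated 1 h with radioligand and test chemical; bound radioactivity counted after filtration. Screening began in duplicate at 25 uM with concentration-series follow-up; fitting relative to DMSO.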

Test [7] has as its target mouse Cholecystokinin, CCK1 Receptor (CCKA), Cckar (gene 12425) (UniProt O08786). The test can be described thus: NVS_GPCR_mCCKAPeripheral: NovaScreen (NVS) G Protein-Coupled Receptor Assay for mouse Cholecystokinin, CCK1 Receptor (CCKA) (AID 2283285). The method, then: NVS_GPCR_mCCKAPeripheral is a biochemical, single-readout assay that uses extracted gene-proteins from Mouse pancreatic membranes in a tissue-based cell-free assay. Measurements were taken 2 hours after chemical dosing in a 96-well plate.NVS_GPCR_mCCKAPeripheral is one of one assay component(s) measured or calculated from the NVS_GPCR_mCCKAPeripheral assay. It is designed to make measurements of radioligand binding, a form of binding reporter, as detected with scintillation counting signals by Filter-based radiodetection technology.Data from the assay component NVS_GPCR_mCCKAPeripheral was analyzed into 1 assay endpoint. This assay endpoint, NVS_GPCR_mCCKAPeripheral, was analyzed in the positive analysis fitting direction relative to DMSO as the negative control and baseline of activity. Using a type of binding reporter, loss-of-signal activity can be used to understand changes in the binding as they relate to the gene Cckar. Furthermore, this assay endpoint can be referred to as a primary readout, because the performed assay has only produced 1 assay endpoint. To generalize the intended target to other relatable targets, this assay endpoint is annotated to the gpcr intended target family, where the subfamily is rhodopsin-like receptor.
Binding assays used specific radioligands (tritiated, iodinated) with non-radioactive competitive displacement ligands in agonist or antagonist protocols (as indicated) and various reference compounds and inhibitors to titrate specific binding to receptors and transporters. Most enzyme assays (CYPs, kinases, phosphatases, proteases, HDACs) used recombinant protein and specific substrates (fluorescence mostly, some colorimetric and radioactive) and inhibitors, followed by a biochemical separation of substrate and product. All assays for the biochemical HTS were initially run in duplicate at a single concentration (10 uM for CYP450 assays and 25 uM for all others). Assay-chemical combinations meeting a pre-defined threshold (e.g., 30% inhibition and other criteria defined below) were then run in singleton concentration-response format with maximum concentration of 20 uM for CYPs and 50 uM for all others. Each assay was run with positive and negative controls, and concurrent controls on every plate. The follow-up (secondary) screen tested active chemical-pairs in concentration series, as well as a few additional assays not tested in the primary screen, some selected negative inactives, and several cases re-run in the concentration series for confirmatory purposes.

Test [8] relates to rabbit Platelet Activating Factor Receptor (PAF), gene 100354046. The test can be described thus: NVS_GPCR_rabPAF: NovaScreen (NVS) G Protein-Coupled Receptor Assay for rabbit Platelet Activating Factor Receptor (PAF) (AID 2283287). In outline:
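Rabbit platelet membrane preparation; radioligand displacement read by filter-based scintillation counting 1 h after dosing, loss of signal versus DMSO. Primary screen in duplicate at 25 uM, actives followed up in concentration series.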

Test [9] has as its target guinea pig Serotonin, 5-Hydroxytryptamine Receptor 4 (5HT4), HTR4 (gene 100135548) (UniProt O70528). The test can be described thus: NVS_GPCR_g5HT4: NovaScreen (NVS) G Protein-Coupled Receptor Assay for guinea pig Serotonin, 5-Hydroxytryptamine Receptor 4 (5HT4) (AID 2283294). In outline: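 Compounds first screened in duplicate at 25 uM, actives followed up in concentration series. Binding measured as displacement of specific radioligand from guinea pig striatal membranes, 1 h, filter-based scintillation read-out versus DMSO baseline.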

In test [10] the target is rat Adrenergic, Alpha 1A Receptor (Adra1A), Adra1a (gene 29412) (UniProt P43140). Nature of the test: NVS_GPCR_rAdra1A: NovaScreen (NVS) G Protein-Coupled Receptor Assay for rat Adrenergic, Alpha 1A Receptor (Adra1A) (AID 2283296). The method, boiled down: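 Filter radiodetection after 1 h competitive binding on CEC-pretreated rat cortical membranes. Duplicate single-point screening at 25 uM; active chemicals retested across concentration series.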

Several values for one entry are separate records, joined by “and”; a condition that tells them apart may be missing. Identical values can stand only once. Results filed as inconclusive are left out. Activity calls are given as the source filed them. How the source made its calls: active means hit-call score of the fitted dose curve at least 0.9, where 1 is the maximum; inconclusive means response in the unintended direction; inactive means score below 0.9.

Sequence of rat Adrenergic, Alpha 1, Non-selective Receptor (Adra1), Adra1a (gene 29412) (P43140 whole entry, looked up): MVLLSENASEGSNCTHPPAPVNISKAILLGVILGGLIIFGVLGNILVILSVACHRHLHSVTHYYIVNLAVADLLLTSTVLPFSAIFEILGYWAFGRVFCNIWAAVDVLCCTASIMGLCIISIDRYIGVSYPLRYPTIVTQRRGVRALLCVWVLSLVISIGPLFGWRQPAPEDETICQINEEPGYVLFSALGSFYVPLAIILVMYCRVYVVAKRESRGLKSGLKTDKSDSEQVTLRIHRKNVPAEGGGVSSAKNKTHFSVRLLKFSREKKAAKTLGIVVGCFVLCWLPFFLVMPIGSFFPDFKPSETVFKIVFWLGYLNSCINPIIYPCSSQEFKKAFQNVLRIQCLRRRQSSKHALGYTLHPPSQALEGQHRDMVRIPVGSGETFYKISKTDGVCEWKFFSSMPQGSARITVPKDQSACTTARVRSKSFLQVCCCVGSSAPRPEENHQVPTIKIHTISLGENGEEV
Sequence of rat Adrenergic, Alpha 1A Receptor (Adra1A), Adra1a (gene 29412) (P43140 whole entry, looked up): as above
Sequence of rat Serotonin, 5-Hydroxytryptamine Receptor 1 (5HT1), Non-Selective Binding, Htr1a (gene 24473) (P19327 whole entry, looked up): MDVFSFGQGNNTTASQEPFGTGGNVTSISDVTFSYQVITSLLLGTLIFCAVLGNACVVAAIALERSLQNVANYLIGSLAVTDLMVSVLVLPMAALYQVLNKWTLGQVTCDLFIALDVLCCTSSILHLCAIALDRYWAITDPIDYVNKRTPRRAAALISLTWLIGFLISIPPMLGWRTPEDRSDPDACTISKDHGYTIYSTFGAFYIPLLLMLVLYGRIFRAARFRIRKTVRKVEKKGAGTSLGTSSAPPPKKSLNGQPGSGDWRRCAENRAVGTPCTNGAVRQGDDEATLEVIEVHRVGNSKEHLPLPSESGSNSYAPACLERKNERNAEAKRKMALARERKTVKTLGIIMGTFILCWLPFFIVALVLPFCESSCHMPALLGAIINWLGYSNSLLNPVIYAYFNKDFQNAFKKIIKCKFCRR
Sequence of rat Serotonin, 5-Hydroxytryptamine Receptor (5HT), Non-Selective Binding, Htr1a (gene 24473) (P19327 whole entry, looked up): as above
Sequence of mouse Cholecystokinin, CCK2 Receptor (CCKB), Cckbr (gene 12426) (P56481 whole entry, looked up): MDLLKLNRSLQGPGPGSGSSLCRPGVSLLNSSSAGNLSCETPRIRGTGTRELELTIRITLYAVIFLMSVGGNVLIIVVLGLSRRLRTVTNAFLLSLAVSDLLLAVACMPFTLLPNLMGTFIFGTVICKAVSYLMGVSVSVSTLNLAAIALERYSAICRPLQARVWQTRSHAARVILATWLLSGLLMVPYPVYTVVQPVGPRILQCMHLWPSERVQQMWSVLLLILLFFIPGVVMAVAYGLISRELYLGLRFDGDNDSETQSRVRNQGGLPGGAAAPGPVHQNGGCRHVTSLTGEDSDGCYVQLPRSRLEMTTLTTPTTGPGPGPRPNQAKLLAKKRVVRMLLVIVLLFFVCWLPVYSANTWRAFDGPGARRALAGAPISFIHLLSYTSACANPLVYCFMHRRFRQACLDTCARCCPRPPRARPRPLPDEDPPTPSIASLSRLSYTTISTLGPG
Sequence of guinea pig Serotonin, 5-Hydroxytryptamine Receptor 4 (5HT4), HTR4 (gene 100135548) (O70528 whole entry, looked up): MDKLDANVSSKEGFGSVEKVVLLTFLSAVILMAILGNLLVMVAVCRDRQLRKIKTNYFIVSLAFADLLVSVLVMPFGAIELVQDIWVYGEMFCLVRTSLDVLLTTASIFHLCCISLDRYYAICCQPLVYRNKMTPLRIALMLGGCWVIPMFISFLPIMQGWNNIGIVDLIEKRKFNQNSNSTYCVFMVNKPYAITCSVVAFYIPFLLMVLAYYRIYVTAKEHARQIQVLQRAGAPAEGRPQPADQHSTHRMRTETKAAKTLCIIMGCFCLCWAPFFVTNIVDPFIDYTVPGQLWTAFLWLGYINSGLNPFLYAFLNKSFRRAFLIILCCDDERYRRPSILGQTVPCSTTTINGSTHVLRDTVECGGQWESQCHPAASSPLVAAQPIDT
Sequence of mouse Cholecystokinin, CCK1 Receptor (CCKA), Cckar (gene 12425) (O08786 whole entry, looked up): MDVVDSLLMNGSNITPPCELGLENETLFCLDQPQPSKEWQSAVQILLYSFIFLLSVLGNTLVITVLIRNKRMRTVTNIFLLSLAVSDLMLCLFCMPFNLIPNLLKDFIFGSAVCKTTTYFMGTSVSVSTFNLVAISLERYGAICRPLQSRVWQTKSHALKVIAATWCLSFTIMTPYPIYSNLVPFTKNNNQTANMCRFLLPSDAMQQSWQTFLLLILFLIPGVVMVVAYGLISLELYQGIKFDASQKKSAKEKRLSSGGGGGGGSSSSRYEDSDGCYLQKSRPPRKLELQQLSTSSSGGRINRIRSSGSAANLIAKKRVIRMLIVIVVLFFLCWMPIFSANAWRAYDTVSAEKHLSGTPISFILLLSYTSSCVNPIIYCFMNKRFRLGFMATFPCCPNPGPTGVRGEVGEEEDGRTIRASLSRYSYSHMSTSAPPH
Sequence of guinea pig Bradykinin Receptor B2 (BK2), BDKRB2 (gene 100135486) (O70526 whole entry, looked up): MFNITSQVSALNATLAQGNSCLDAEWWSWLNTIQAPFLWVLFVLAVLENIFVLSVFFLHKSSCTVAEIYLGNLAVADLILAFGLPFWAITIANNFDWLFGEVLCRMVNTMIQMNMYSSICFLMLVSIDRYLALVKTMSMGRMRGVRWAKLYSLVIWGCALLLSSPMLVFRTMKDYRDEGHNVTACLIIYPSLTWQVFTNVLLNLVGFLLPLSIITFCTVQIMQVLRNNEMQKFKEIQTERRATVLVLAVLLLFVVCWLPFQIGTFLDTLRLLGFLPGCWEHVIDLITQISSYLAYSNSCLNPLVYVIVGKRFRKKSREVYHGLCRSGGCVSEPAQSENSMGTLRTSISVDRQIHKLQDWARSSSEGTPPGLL

For orientation: AC50 means the concentration giving half of the maximal activity seen. As to `CCOC(=O)Nc1cccc(OC(=O)Nc2ccccc2)c1`, the AC50 in test [1] was 20.3 µM (active).

Regarding `O=[N+]([O-])c1ccc(O)c([N+](=O)[O-])c1`, the AC50 in [2] was 25 µM (active).

On to `O=C(Nc1ccc2[nH]ccc2c1)c1cc2cc(F)ccc2n1Cc1cccc(F)c1`, for which, in test [3], the outcome was inactive.

For the compound `CCC(=O)C(CC(C)N(C)C)(c1ccccc1)c1ccccc1` (stereo not given), the outcome in test [4] was inactive. Besides, the AC50 is 1.91 µM (active) in test [1], 18.1 µM (active) in test [5] and 7.26 µM (active) in test [6].

For the compound `CC(=O)[O][Hg][c]1ccccc1`, the AC50 in [7] was 1.65 µM (active); in test [4], 16.4 µM (active); in test [8] it was 38.4 µM (active); in test [5], 18.8 µM (active); in [2], 25 µM (active); in [9], 14.2 µM (active). In addition, the AC50 in test [6] was 19.8 µM (active); in [10] it was 25 µM (active).

Regarding `C=C(C)C(=O)[O][Sn]([CH2]CCC)([CH2]CCC)[CH2]CCC`, the AC50 is 0.281 µM (active) in test [7]; 18 µM (active) in test [4]; 6.61 µM (active) in [8]; 6.86 µM (active) in test [5]; 12 µM (active) in [3]; 2.88 µM (active) in test [2]. In addition, the AC50 in test [9] is 2.78 µM (active); in test [6] it was 13.8 µM (active); in test [10] it was 13 µM (active).

In the case of `CCN1CCC2(CC1)COc1cc3c(cc12)N(C(=O)c1ccc(-c2ccc(-c4nnc(C)o4)cc2C)cc1)CC3`, in test [4], the call was inactive. In addition, the AC50 in test [8] is 12.5 µM (active); in test [5], 11.9 µM (active); in test [9] it was 2.96 µM (active); in test [6] it was 23.4 µM (active); in test [10], 16.4 µM (active).

As to `CC(C)(C)CC(C)(C)c1ccc(O)cc1`, the AC50 in test [7] is 12 µM (active). In [2], the result was inactive.

Take `O=C1C2(Cl)C3(Cl)C4(Cl)C(Cl)(Cl)C5(Cl)C3(Cl)C1(Cl)C5(Cl)C24Cl` (stereo not given): in test [7], the compound was classed as inactive.

With `COc1cc(-c2ccc(N)c(OC)c2)ccc1N`, in [4], the AC50 is 11.8 µM (active) and 12.6 µM (active). Also, the call in test [5] was inactive.
